Rows were chosen to be rich in hits. Some 9.2% of all compounds tested hit in one or more screens of this group.
NPC1 promoter act: qHTS Assay for NPC1 Promoter Activators; Potency, µM (doses to about 9.22 µM), for the others: at the highest dose activation, hits mostly activators; hit rate 2.4% among 320,000; Huh7 NPC1 promoter luciferase reporter, 24 h; further: % of control where 0% means no effect; nearly all actives have a fitted effect of over 60% in size
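Cells: Huh7 expressing luciferase under the NPC1 promoter, 1500/well. Seeded 2 h, compound added, incubated 24 h at 37 °C. Luciferase reagent, 10 min ambient, then luminescence.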
ELG1 repair inh: qHTS screen for small molecules that inhibit ELG1-dependent DNA repair in human embryonic kidney (HEK293T) cells expressing luciferase-tagged ELG1; hit rate 2.3% among 330,000; Potency, µM (highest dose often 46.1 µM), inactives show top-dose activity change, negative = inhibition, usual class: inhibitors; HEK293T ELG1-luciferase reporter, luminescence, 16 h; DNA damage induced by 5-fluorouridine; AID 504467, 2011; further: on the % scale 0 is the no-effect control and ±100 the full control effect; nearly all actives have a fitted effect of over 55% in size
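Cells (2,000 per well) received 5-fluorouridine plus test compound or DMSO and were incubated 16 hr at 37 °C, 5% CO2. Luciferase activity was read by luminescence 30 min after ONE-Glo addition; signal suppression marked inhibition of damage-induced ELG1 function.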
ELG1 genotoxic: qHTS screen for small molecules that induce genotoxicity in human embryonic kidney (HEK293T) cells expressing luciferase-tagged ELG1. HEK293T ELG1-luciferase reporter, luminescence, 16 h. Potency, µM (highest dose often 46 µM), without a hit: top-dose activity change, positive = activation, actives largely listed as activators. hit rate 1.3% among 330,000; further: % of control where 0% means no effect; nearly all actives have a fitted effect of over 60% in size
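HEK293T cells expressing luciferase-tagged ELG1 were treated with compound or DMSO for 16 hr at 37°C. Luciferase activity was then read after 30 min with ONE-Glo at room temperature; rising signal flags genetic stress.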
SMN2 splice up: qHTS Assay for Enhancers of SMN2 Splice Variant Expression | HEK293 SMN2-luciferase splicing reporter, luminescence, 30-36 h | Potency, µM (doses to about 46.1 µM), for the others: top-dose activity change, positive = activation, actives largely listed as activators | hit rate 2.8% among 210,000 | AID 1458, 2008; further: % of control where 0% means no effect; nearly all actives have a fitted effect of over 55% in size
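HEK293 cells carry an SMN2 […]–luciferase reporter in which exon 7 inclusion puts luciferase in frame. Cells were plated 10-12 h before compound addition, then incubated 30-36 h at 37C. ONE-Glo luminescence was read; sodium butyrate at 4.5 mM final served as control.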
FLuc counter: qHTS profiling assay for firefly luciferase inhibitor/activator using purifed enzyme and Km concentrations of substrates (counterscreen for miR-21 project); Luciferin 4-monooxygenase (Photinus pyralis), P08659; purified FLuc, Km substrates, luminescence inhibition; Potency, µM (top dose mostly 57.5 µM), without a hit: at the highest dose activity change, negative = inhibition, hits mostly inhibitors; hit rate 6.9% among 360,000;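 further: plate controls were vehicle for no effect and reference inhibitor for full effect; nearly all actives have a fitted effect of over 55% in size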
Target sequence (P08659 whole entry, looked up): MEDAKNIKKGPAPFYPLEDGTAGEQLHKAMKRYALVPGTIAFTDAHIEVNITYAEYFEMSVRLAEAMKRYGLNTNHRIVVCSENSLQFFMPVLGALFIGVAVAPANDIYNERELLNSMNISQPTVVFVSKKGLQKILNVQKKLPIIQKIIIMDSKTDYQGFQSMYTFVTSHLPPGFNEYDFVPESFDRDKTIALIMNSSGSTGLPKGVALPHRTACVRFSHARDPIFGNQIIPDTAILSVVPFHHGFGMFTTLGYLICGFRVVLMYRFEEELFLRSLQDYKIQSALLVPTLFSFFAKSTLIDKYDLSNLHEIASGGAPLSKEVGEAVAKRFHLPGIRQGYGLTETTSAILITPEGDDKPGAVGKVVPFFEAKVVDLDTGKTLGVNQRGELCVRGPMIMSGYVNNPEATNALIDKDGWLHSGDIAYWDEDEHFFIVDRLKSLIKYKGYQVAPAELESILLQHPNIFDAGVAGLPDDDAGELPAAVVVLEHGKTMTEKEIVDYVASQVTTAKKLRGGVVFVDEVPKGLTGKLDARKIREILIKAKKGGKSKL
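Purified P. pyralis luciferase (10nM final) with 10uM D-luciferin and 10uM ATP (Km levels) in 50mM Tris acetate pH 7.5, 10mM Mg acetate, 0.01% Tween-20, 0.05% BSA; qHTS 6-point titration, ~60 µM downward; luminescence read.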
Rab9 prom act: qHTS Assay for Rab9 Promoter Activators | Huh7 Rab9 promoter-luciferase reporter, luminescence, 24 h | Potency, µM (titrated, usually from 9.22 µM), without a hit: at the top dose activation, negative = inhibition, hits mostly activators | hit rate 2.8% among 320,000 | AID 485297, 2010; further: % of control where 0% means no effect; nearly all actives have a fitted effect of over 60% in size
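Luminescence from Amplite-detected luciferase (10 minutes, ambient) reports Rab9 promoter activation. Before that, stable Rab9-luciferase Huh7 cells (1500/well, reduced-serum OP-MEM I plus 10% FBS) were exposed to compound for 24 hours at 37C.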
Starred values were filed as active, the others as inactive; ? = inconclusive; . = no result given; [ ] = another dose, or the depositor's remark. The call rests on the fitted dose curve; in most records, active means well fitted curve in the direction sought with a large enough effect; inconclusive means small, poorly fitted or top-dose-only effect, or another doubt; inactive means no such curve, though single readings can be large; an effect the other way counts as inactive or inconclusive. Potency means the concentration at half of the fitted maximal effect.

SMILES	NPC1 promoter act	ELG1 repair inh	ELG1 genotoxic	SMN2 splice up	FLuc counter	Rab9 prom act
CCOc1c2ccc(C(=O)N[C@H](C)C3CCCCC3)cc2nn1CCOC	-3%	-3%	-1%	12%	2%	3%
Cc1cc(C)c(S(=O)(=O)Nc2ccc(-c3cn4ccccc4n3)cc2)c(C)c1	-2%	?	-5%	11%	?	3%
CCCCNC(=O)C1Cc2cc(S(=O)(=O)N3CCCCC3)ccc2N1C(C)=O (stereo not given)	-3%	4%	0%	.	2%	0%
CCN(CC)C(=O)C(=O)N/N=C/c1ccc(C(=O)O)cc1	-3%	3%	7%	12%	2%	0%
Cc1ccc(C(=O)Nc2ccc3nccnc3c2)cc1	0.89µM*	?	?	3.2µM*	0.95µM*	0.45µM*
COc1nc(-c2ccccc2)ccc1-c1noc(-c2ccccc2)n1	4µM*	?	18µM*	?	24µM*	2.8µM*
CCN(CC)S(=O)(=O)c1cccc(-c2nnc(SCc3nc4ccccc4s3)o2)c1	14%	?	3%	-45%	15µM*	?
Cc1ccc(-c2nn(-c3ccc(F)cc3)cc2C(=O)NCC2CCCO2)cc1 (stereo not given)	-8%	-9%	-9%	.	11µM*	10%
COC(=O)c1cc(-c2ccc(NC(C)=O)cc2)nc2ccccc12	-1%	0%	-3%	-5%	12µM*	-3%
Cc1cc(C)c(S(=O)(=O)/N=C2/C=C(SCC(=O)O)C(=O)c3ccccc32)cc1C	4%	?	-7%	-79%	21µM*	-1%
CCOC(=O)c1[nH]c(C)c(C(=O)Nc2ccc(C)c(C)c2)c1C	?	0%	11%	18%	-9%	1.4µM*
CC(C)Cc1ccc(-c2cc(=O)[nH][nH]2)cc1	0%	9%	4%	0%	17µM*	17%
CC(C)(C)c1ccc(-c2nc(-c3ccncc3)no2)cc1	0.4µM*	?	?	17%	0.95µM*	0.45µM*
O=C(N/N=C/c1ccccn1)c1ccc(Cl)c(Cl)c1	0%	?	21µM*	.	?	2%
O=C(Nc1ccc(S(=O)(=O)N2CCCCC2)cc1)c1ccc(Cl)nc1	.	?	-8%	.	.	.
COC(=O)c1sc(N)c(C(=O)OC)c1COC(=O)CNS(=O)(=O)c1ccc(C)c(C)c1	-4%	?	-1%	-11%[1.84 µM]	7%	-6%
CCc1ccc(C(=O)Cc2cc3cccc(OC)c3oc2=O)cc1	?	0%	13%	.	15µM*	?
Cc1ccc(NC(=O)c2oc3ccc4c(c3c2C)C(=O)CC(C)(C)O4)c(C)c1	.	.	.	.	4.3µM*	.
CC(=O)COc1ccc2c3c(c(=O)oc2c1)CCCC3	3%	?	29%	-19%	-2%	-3%
CCCCC(=O)N/C(N)=N/c1nc2ccccc2o1	1.3µM*	?	?	.	3µM*	1.8µM*
COc1cc(C(O)P(=O)(OCCC(C)C)c2ccc(N(C)C)cc2)cc(OC)c1OC (stereo not given)	-1%	0%	0%	.	-1%	0%
Cc1cc(NC(=O)/C=C/c2ccccc2Cl)n(-c2nc3ccccc3[nH]2)n1	?	?	7%	11µM*	1.3µM*	2µM*

Compound activity: PubChem, National Center for Advancing Translational Sciences (NCATS)
